Compound activity (PubChem BioAssay)
These entries were drawn from the full list.
aSyn UTR act: Activators working through SNCA 5'UTR binding (MLPCN). activity score, % (tested at 7.5 µM), hits read low. hit rate 7.1% among 300,000. AID 1814. alpha-synuclein 5'UTR reporter, activators screen; in the data active = activity score below about -60%
Of the large screens only hits and unclear results are named; the others gave an inactive call.

COc1ccc(NC(=O)Nc2ccc(OC)cc2)cc1	aSyn UTR act -99.4
CN1C/C(=C\c2ccc(N3CCOCC3)cc2)C(=O)/C(=C/c2ccc(N3CCOCC3)cc2)C1	aSyn UTR act -427
COc1cccc(-c2nnc(N(C)C(=O)C3CCOC3)s2)c1 (stereo not drawn)	aSyn UTR act -71
CC(C)(C)C(=O)N/C(N)=N/c1nc2ccccc2o1	aSyn UTR act -63
O=C(/C=C/c1ccc([N+](=O)[O-])s1)N1CCCC1	aSyn UTR act -102
COc1ccc2c(C)nc(Nc3nc(-c4ccccc4)cc(=O)[nH]3)nc2c1	aSyn UTR act -635
O=C(NC(=S)Nc1ccc(N2CCOCC2)c(Cl)c1)c1cccs1	aSyn UTR act -110
CC(NC(=O)c1sc2ccccc2c1Cl)C1CCCO1 (stereo not drawn)	aSyn UTR act -65.4
O=C(Nc1ccc(Br)cc1)N1CCCCCC1	aSyn UTR act -144.3
CC(C)(C)C(=O)c1sc(Nc2ccccc2)nc1N	aSyn UTR act -180
O=[N+]([O-])c1ccccc1-c1nc(-c2ccc(Br)o2)no1	aSyn UTR act -265.9
S=C(N/N=C/c1ccco1)NC1CC2CCC1C2 (stereo not drawn)	aSyn UTR act -89.5
COc1ccc(NC(=O)Nc2ccc3[nH]ccc3c2)cc1	aSyn UTR act -112.4
Cc1nnc(NC(=O)c2csc3c2CCC(C)C3)s1 (stereo not drawn)	aSyn UTR act -99.8
CN1CCN(C2Cc3ccc(F)cc3Sc3cc(F)c(Cl)cc32)CC1 (stereo not drawn)	none
O=C(Nc1ccc2nn(-c3ccccc3)nc2c1)c1ccco1	aSyn UTR act -255
Cc1noc(C)c1C(=O)Nc1nc2ccc(S(C)(=O)=O)cc2s1	aSyn UTR act -70.1
Cc1ccc(C(=O)c2coc3c2C(=O)C(=O)c2ccccc2-3)cc1	aSyn UTR act -90
Oc1c(CN2CCCCC2)cc(COCc2ccccc2)c2cccnc12	none
O=C(N/N=C/c1cccs1)c1cc(-c2ccncc2)nc2ccccc12	none
Cc1ccc(C(=O)CC(=O)c2ccc(C)cc2O)cc1	aSyn UTR act -94.8
O=C(Cc1cccs1)NCc1ccc(Cl)cc1Cl	aSyn UTR act -155.4
CN(C(=O)c1ccc(OC2CCN(CCc3ccccc3)CC2)cc1)C1CCCCC1	aSyn UTR act -125
Cc1ccc(NC(=O)c2cccnc2)cc1C	aSyn UTR act -104
O=C(/C=C/c1cccs1)N1CCCCC1	aSyn UTR act -92
COc1ccc(-c2ccc(OC)cc2)cc1	aSyn UTR act -120.3
Cc1cc2nn(-c3cccc4ccccc34)nc2cc1N	aSyn UTR act -179.9
Oc1nc(Nc2ccccc2)sc1/C=C1\C=Nc2ccccc21	aSyn UTR act -111.9
Cc1ccc(NC(=O)CC2SCCNC2=O)cc1Cl (stereo not drawn)	aSyn UTR act -143
COc1ccc(Nc2nc3ccccc3s2)cc1	aSyn UTR act -159.5
C=CCn1cccc(/C=C/C(=O)c2ccc(C(C)(C)C)cc2)c1=S	aSyn UTR act -74.4
CCOC(=O)c1ccc(NC(=S)Nc2ccc(Br)cc2N)cc1	aSyn UTR act -114.0
Cn1c(/C=C/c2ccc(Cl)cc2)nc2ccccc2c1=O	aSyn UTR act -181
Cc1cc(C(=O)COC(=O)Cc2n[nH]c(=O)c3ccccc23)c(C)n1-c1ccc2c(c1)OCCO2	aSyn UTR act -99.7
Clc1cccc(/C(Cc2nc3ccccc3[nH]2)=N\Nc2ccccc2)c1	aSyn UTR act -64
Cn1cc(SCC(=O)Nc2nccs2)c2ccccc21	aSyn UTR act -165.1
O=C(Nc1ccc(N2CCCC2)c(Cl)c1)c1cccnc1	aSyn UTR act -112
COc1ccc2cc(C(=O)Nc3ccccc3)sc(=O)c2c1OC	aSyn UTR act -78
CCOc1ccccc1C1N=C(c2ccc(OC)cc2)CC(c2ccccc2O)N1 (stereo not drawn)	aSyn UTR act -234
O=C(O)c1cccc(OCc2ccccc2Cl)c1	aSyn UTR act -188
N/C(=N\OC(=O)/C=C/c1ccccc1)c1ccccc1	aSyn UTR act -243
CC1CCCCN1CCNC(=O)c1ccc2c(=O)n(CCc3ccccc3)c(=O)[nH]c2c1 (stereo not drawn)	aSyn UTR act -79
C=CCN(CC=C)C(=O)C1CCN(Cc2ccc(OCc3ccccc3)cc2)CC1	aSyn UTR act -97
Cc1ccc(NC(=O)/C=C/c2ccc([N+](=O)[O-])s2)cc1	aSyn UTR act -212
COc1ccc(NC(=O)c2ccc3c(c2)OCO3)cc1[N+](=O)[O-]	aSyn UTR act -192
CC(=O)c1c(C)[nH]c(C(=O)Nc2ccccc2Cl)c1C	aSyn UTR act -63
CC(=O)c1ccc(NC(=O)C2CC(=O)N(Cc3ccccc3)C2)cc1 (stereo not drawn)	aSyn UTR act -128.9
NC(=O)c1cnn(-c2ccc3ccccc3c2)c1N	aSyn UTR act -124.6
Cc1ccc(NC(=O)Nc2cnccn2)cc1	aSyn UTR act -118.3
Fc1ccc(N2Cc3ccsc3C=N2)cc1	aSyn UTR act -64
Cc1cccc(/C(N)=N/OC(=O)c2ccc(F)cc2)c1	aSyn UTR act -141
COCCn1c(C)cc(C(=O)COC(=O)c2n[nH]c3ccccc23)c1C	none
O=c1cc(-c2ccc3c(c2)OCCO3)oc2ccc(Cl)cc12	aSyn UTR act -149
COc1ccc2cc(/C(C)=N/NC(=O)C3CC3)ccc2c1	aSyn UTR act -135
CCCC(=O)NC(=S)Nc1ccc(C(C)=O)cc1	aSyn UTR act -84
COc1ccc(N/C=C2\CCc3ccccc3C2=O)cc1	none
Cc1ccc(-c2cc(C(=O)Nc3ccc4c(c3)OCCO4)c3ccccc3n2)cc1	aSyn UTR act -74
O=C(NC(c1ccccc1)c1cc(Cl)c2cccnc2c1O)c1cccnc1 (stereo not drawn)	none
CCOC(=O)C1CCN(C(=O)CNC(=O)c2nn(-c3ccc(OC)c(Cl)c3)c(=O)c3ccccc23)CC1	aSyn UTR act -70
CCCCn1cnc2c([nH]c3cc(OC)ccc32)c1=O	aSyn UTR act -129
CCC(C)OC(=O)n1ccc(C(=O)Nc2nccs2)n1 (stereo not drawn)	aSyn UTR act -68.9
CC/C(=N\Nc1nncc2ccccc12)c1ccc(F)cc1	aSyn UTR act -190
O=C1NC(=Nc2ccccc2)S/C1=C/c1cccs1	aSyn UTR act -117.3
O=C(NCCc1c[nH]c2ccccc12)c1cnc2sccn2c1=O	aSyn UTR act -152
COCc1nc2oc3ccccc3c(=O)c2cc1C(=O)OC	aSyn UTR act -88.8
CC(=O)Nc1cccc(-c2cc(C)c3cc4c(cc3n2)OCO4)c1	aSyn UTR act -89
NS(=O)(=O)c1ccc(N/N=C/C=C/c2ccccc2[N+](=O)[O-])cc1	aSyn UTR act -177.1
Fc1ccccc1C1CCN(Cc2nc(CC3CC3)no2)C1 (stereo not drawn)	aSyn UTR act -82
CC(C)c1nc2oc3c(NCc4ccccn4)ncnc3c2c2c1COC(C)(C)C2	none
Cc1nc(N)sc1N=Nc1ccc(Br)cc1	aSyn UTR act -254
Cc1ccc(C(CC(=O)c2ccco2)SCCO)cc1 (stereo not drawn)	aSyn UTR act -90.2
COc1cccc(NC(=S)N2CCC(c3ccc(C)cc3)C2)c1 (stereo not drawn)	aSyn UTR act -66.3
O=C(Nc1ccccc1C(F)(F)F)c1cc2ncc(CCCl)cn2n1	aSyn UTR act -81
CC1CCC(C(C)C)C(=O)/C1=C/c1ccc(N)cc1 (stereo not drawn)	aSyn UTR act -172.9
COc1ccc(Cc2nc3ccc(C(=O)NCCSC)cc3o2)cc1	aSyn UTR act -98
CN(C)CCCN(C(=O)CCc1ccccc1)c1nc2ccc(Cl)cc2s1	none
Clc1ccc(CN=C2Nc3ccccc3CS2)cc1	aSyn UTR act -181.7
CSc1nnc(-c2ccc(Cl)cc2Cl)o1	aSyn UTR act -120
CS(=O)(=O)c1ccc(Cl)c(NC(=O)CCl)c1	aSyn UTR act -88
Cc1ccc(C(=O)Nc2nc3ccccc3n2CCN2CCCC2)cc1	aSyn UTR act -76
O=C1c2ccccc2C(=O)c2c1ncn2-c1ccccc1	none
O=C(C#Cc1ccccc1)c1ccco1	aSyn UTR act -141
